Bioassay records from PubChem.
Only some compounds are listed: those with a hit (about 4.7% of all), similar ones and a draw of the others.
D1 PAM: human D1 dopamine receptor positive modulation | P21728 | HEK293 TREx D1 cells, calcium flux, dopamine EC20 potentiation | potentiation, % at 10 µM | 360,000 tested, 0.036% active | AID 504651; in the data active = potentiation above about 30%
D1 ag: human D1 receptor agonism. AID 504660. activation, % at 2 µM. P21728. HEK293 T-REx D1 cells, calcium flux, agonist mode. 360,000 tested, 1% active
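Tetracycline-induced HEK293 TREx D1 cells, force-coupled to calcium signalling, were dye-loaded with a no-wash calcium kit. Compound was pin-added after a 10 s baseline. Fluorescence was read kinetically at 1 cycle/s for 180 s, with calcium rises flagged as agonism.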
TRHR ag: activates the human TRH receptor. TRHR cells, calcium flux fluo-8, FDSS agonist mode. activation, % at 2 µM. 360,000 tested, 0.18% active
Target sequence (P34981 whole entry, looked up): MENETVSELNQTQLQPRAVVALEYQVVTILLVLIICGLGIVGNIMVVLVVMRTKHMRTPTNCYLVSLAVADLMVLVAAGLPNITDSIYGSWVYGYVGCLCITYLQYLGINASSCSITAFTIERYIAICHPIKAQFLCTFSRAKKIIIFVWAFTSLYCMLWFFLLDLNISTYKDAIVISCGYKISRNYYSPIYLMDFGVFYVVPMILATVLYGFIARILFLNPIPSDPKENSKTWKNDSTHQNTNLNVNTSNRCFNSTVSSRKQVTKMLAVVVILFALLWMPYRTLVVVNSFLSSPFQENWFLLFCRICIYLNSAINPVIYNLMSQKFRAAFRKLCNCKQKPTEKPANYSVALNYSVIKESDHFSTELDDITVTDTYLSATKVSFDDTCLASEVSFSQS
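Steps: seed TRHR cells overnight; add fluo-8 no-wash Ca dye, RT 30 min–1.5 h; record 10 s baseline; pin-transfer compounds; monitor fluorescence 1 cycle/s for the agonist window. Calcium increases flag candidate agonists.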
D1 antag: human D1 dopamine receptor antagonism; P21728; HEK293 TREx D1 cells, calcium flux, dopamine EC80; hits give low values; activity change, negative = inhibition, % at 10 µM; 360,000 tested, 3.2% active; AID 504652; in the data active = activity change below about -30%
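Cells carrying a force-coupled, tetracycline-inducible human D1 receptor report calcium flux. Each well gets a 10 s baseline, compound with 180 s monitoring, then an EC80 dopamine stimulus with a second 180 s kinetic read.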
TRHR PAM: allosteric enhancers of human TRH receptor; P34981; TRHR cells, fluo-8 calcium fluorescence, EC20 TRH enhancement; enhancement, % at 2 µM; 360,000 tested, 0.66% active; in the data active = enhancement above about 30%
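Enhancer read-out: after compound pinning and an initial kinetic agonist-mode read, an EC20 of TRH (10 nM final) was injected and fluo-8 calcium signal (Ex 480/Em 530) followed at 1 s/cycle for 100 cycles in TRHR-expressing cells.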
Hits are given with their value. Cut-off read from the data, not from the text of the source, unless noted: active = activation above about 30%; inactive = the rest.

Screening COC(=O)C1=C(c2cccc(OCc3ccccc3)c2)C[C@@H]2CC[C@H]1N2C(=O)NCCOc1ccccc1 returned D1 PAM inactive, D1 ag inactive, TRHR ag inactive, D1 antag inactive and TRHR PAM inactive.
For Cc1nonc1OCCNCCNc1ccc([N+](=O)[O-])c2cccnc12 the results were D1 PAM inactive, D1 ag inactive, TRHR ag inactive, D1 antag -35 and TRHR PAM inactive.
C/C(=N\N=C(N)N)c1ccccc1 was read as D1 PAM inactive, D1 ag inactive, TRHR ag inactive, D1 antag -38 and TRHR PAM inactive.
For Cc1ccccc1Cn1cccc(C(=O)Nc2nc3ccccc3s2)c1=O the results were D1 PAM inactive, D1 ag inactive, TRHR ag inactive, D1 antag inactive and TRHR PAM inactive.
`O=C(COC(=O)Cc1ccccc1)NC12CC3CC(CC(C3)C1)C2` gave D1 PAM inactive, D1 ag inactive, TRHR ag inactive, D1 antag inactive and TRHR PAM inactive.
For COC(=O)C1=C(c2ccc(F)cc2OCc2ccccc2)C[C@@H]2CC[C@H]1N2C(=O)NC1Cc2ccccc2C1 the results were D1 PAM inactive, D1 ag inactive, TRHR ag inactive, D1 antag -31 and TRHR PAM inactive.
Screening CC1CC(C)CN(CC(=O)c2ccc(OC(F)F)cc2)C1 (stereo unspecified) returned D1 PAM inactive, D1 ag inactive, TRHR ag inactive, D1 antag inactive and TRHR PAM inactive.
`CCNCCNc1ccc([N+](=O)[O-])c2cccnc12` gave D1 PAM inactive, D1 ag inactive, TRHR ag inactive, D1 antag inactive and TRHR PAM inactive.
Screening COc1ccc(OC)c(NP(=O)(Oc2ccccc2)Oc2ccccc2)c1 returned D1 PAM inactive, D1 ag inactive, TRHR ag inactive, D1 antag inactive and TRHR PAM 30.
Screening FC(F)(F)c1ccc2c(c1)nnn2C1CCN(Cc2nnnn2Cc2ccccc2)CC1 returned D1 PAM inactive, D1 ag inactive, TRHR ag inactive, D1 antag -42.3 and TRHR PAM inactive.
For CCOc1cccc(N2C(=O)/C(=C/c3ccco3)C(=O)NC2=S)c1 the results were D1 PAM inactive, D1 ag inactive, TRHR ag inactive, D1 antag inactive and TRHR PAM 34.3.
Screening CN1CCN(c2nc(N)c(Br)c(Cl)n2)CC1 returned D1 PAM inactive, D1 ag inactive, TRHR ag inactive, D1 antag -34 and TRHR PAM inactive.
`N#Cc1cc2c(nc1SCC(=O)Nc1ccc(C(F)(F)F)cc1)C1CCN2CC1` gave D1 PAM inactive, D1 ag inactive, TRHR ag inactive, D1 antag inactive and TRHR PAM inactive.
Screening COc1ccc2[nH]cc(CCN=C(N)N)c2c1 returned D1 PAM inactive, D1 ag inactive, TRHR ag inactive, D1 antag inactive and TRHR PAM 36.
`CCCSc1nc2ccccc2c(=O)n1-c1ccccc1OC` gave D1 PAM inactive, D1 ag inactive, TRHR ag inactive, D1 antag inactive and TRHR PAM inactive.
Screening CCOC(=O)c1ccc(NC(=O)c2cccn(Cc3ccc(C)cc3)c2=O)cc1 returned D1 PAM inactive, D1 ag inactive, TRHR ag inactive and TRHR PAM inactive.
CCc1nc(SC)ncc1C(=O)Nc1ccc(Cl)cc1C(=O)c1ccccc1 was read as D1 PAM inactive, D1 ag inactive, TRHR ag inactive, D1 antag inactive and TRHR PAM inactive.
For CCOc1ccc(NC(=O)Cn2cc(C(=O)c3ccccc3)c3ccccc32)cc1 the results were D1 PAM inactive, D1 ag inactive, TRHR ag inactive, D1 antag inactive and TRHR PAM inactive.
O=P(Nc1cccc(F)c1)(Oc1ccccc1F)Oc1ccccc1F was read as D1 PAM inactive, D1 ag inactive, TRHR ag inactive, D1 antag -37.0 and TRHR PAM inactive.
For Cn1c(=O)n(C)c2cc(CNCCc3ccc(F)cc3)ccc21 the results were D1 PAM inactive, D1 ag inactive, TRHR ag inactive, D1 antag inactive and TRHR PAM inactive.
Cc1ccc(N2CCN(CCc3ccccc3)CC2)cc1 was read as D1 PAM inactive, D1 ag inactive, TRHR ag inactive, D1 antag -44.2 and TRHR PAM inactive.
`c1cncc(C2Nc3cccc4cccc(c34)N2)c1` gave D1 PAM inactive, D1 ag inactive, TRHR ag inactive, D1 antag inactive and TRHR PAM inactive.
CCN1/C(=C\C=C\C2=[N+](CC)c3ccccc3C2(C)C)C(C)(C)c2ccccc21 was read as D1 PAM inactive, D1 ag 204, TRHR ag 124, D1 antag inactive and TRHR PAM inactive.
For CC1(C)C[C@H]2C=C(C=O)[C@]3(C=O)C[C@]3(C)[C@H]2C1 the results were D1 PAM inactive, D1 ag inactive, TRHR ag inactive, D1 antag -57 and TRHR PAM inactive.
COc1ccc(Cn2c(O)c(C=NCCN3CCOCC3)c(=O)[nH]c2=O)cc1 was read as D1 PAM inactive, D1 ag inactive, TRHR ag inactive, D1 antag -37.4 and TRHR PAM inactive.
`C[C@H]1CCC/C=C/[C@@H]2C[C@H](O)C[C@H]2[C@H](O)/C=C/C(=O)O1` gave D1 PAM inactive, D1 ag inactive, TRHR ag inactive, D1 antag inactive and TRHR PAM inactive.
Screening OC(COCc1ccc(Cl)cc1)CN1CC=C(c2ccccc2)CC1 (stereo unspecified) returned D1 PAM inactive, D1 ag inactive, TRHR ag inactive, D1 antag inactive and TRHR PAM inactive.
`CCCN(CCC)C1CCc2ccc(O)cc2C1` (stereo unspecified) gave D1 PAM inactive, D1 ag inactive, TRHR ag inactive, D1 antag -61 and TRHR PAM inactive.
Screening CCOc1ccc(N2C(=O)/C(=C/c3ccc(C)o3)C(=O)NC2=S)cc1 returned D1 PAM inactive, D1 ag inactive, TRHR ag inactive, D1 antag inactive and TRHR PAM inactive.
`Cc1ccc(NC(=O)N(Cc2ccc3c(c2)OCO3)C2CCN(Cc3ccccc3)CC2)cc1Cl` gave D1 PAM inactive, D1 ag 42, TRHR ag inactive, D1 antag inactive and TRHR PAM inactive.
CCOC(=O)C(NC(=O)C(Cc1ccc(N(CCCl)CCCl)cc1)NC(C)=O)C(C)C (stereo unspecified) was read as D1 PAM inactive, D1 ag inactive, TRHR ag inactive, D1 antag inactive and TRHR PAM inactive.
Screening CCCC12CN3CC(C)(CN(C1)C3c1c(C)[nH]c(=O)[nH]c1=O)C2=O (stereo unspecified) returned D1 PAM inactive, D1 ag inactive, TRHR ag inactive, D1 antag inactive and TRHR PAM inactive.
For O=C(Nc1cc(C(F)(F)F)cc(C(F)(F)F)c1)c1cccn(Cc2ccccc2Cl)c1=O the results were D1 PAM inactive, D1 ag inactive, TRHR ag inactive, D1 antag inactive and TRHR PAM inactive.
`COc1ccc2c(c1O)-c1c(OC)c(OC)cc3c1[C@H](C2)N(C)CC3` gave D1 PAM inactive, D1 ag inactive, TRHR ag inactive, D1 antag -63 and TRHR PAM inactive.
